Source: PubChem BioAssay (National Center for Advancing Translational Sciences (NCATS))
TbPYK inhibitor – T. brucei pyruvate kinase inhibition. Q57TT1. TbPYK enzyme, Kinase-Glo Plus ATP luminescence, 45 min. Potency, µM (top dose mostly 76.8 µM), for inactives: top-dose activity, negative = inhibition, usual class: inhibitors. actives 0.12% (n = 410,000). AID 624173; note: potency is the fitted concentration of half-maximal effect; % is set by controls: 0 for no effect and ±100 for the full control effect; nearly all actives have a fitted effect of over 50% in size
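Luminescence from Kinase-Glo Plus, added after a 45-minute room-temperature reaction, served as the end-point read-out. The enzyme and substrate were preincubated with compound before ADP (130 uM final) initiated turnover. Concentration-effect curves came from normalized qHTS data.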
Cycloheximide cs – counter-screen hit for Shiga toxin inhibitors, cycloheximide | cell reporter, cycloheximide protein synthesis inhibition counterscreen | max response, % | actives 12% (n = 300,000); in the data active = max response mostly above about 13%, no sharp cut-off; inactive = mostly below about 14%; note: read at 38.3 µM for the half of the compounds with a filed dose; 0% is about no effect
LmPK inhibitor – inhibitors of Leishmania mexicana pyruvate kinase; purified LmPK, Kinase-Glo ATP luminescence, 1 h; Potency, µM (series often up to 57.5 µM), inactives show top-dose activity change, negative = inhibition, most hits filed as inhibitors; AID 1721; actives 0.37% (n = 290,000); Q27686; note: potency is the fitted concentration of half-maximal effect; % is set by controls: 0 for no effect and ±100 for the full control effect
Target sequence (Q27686 whole entry, looked up): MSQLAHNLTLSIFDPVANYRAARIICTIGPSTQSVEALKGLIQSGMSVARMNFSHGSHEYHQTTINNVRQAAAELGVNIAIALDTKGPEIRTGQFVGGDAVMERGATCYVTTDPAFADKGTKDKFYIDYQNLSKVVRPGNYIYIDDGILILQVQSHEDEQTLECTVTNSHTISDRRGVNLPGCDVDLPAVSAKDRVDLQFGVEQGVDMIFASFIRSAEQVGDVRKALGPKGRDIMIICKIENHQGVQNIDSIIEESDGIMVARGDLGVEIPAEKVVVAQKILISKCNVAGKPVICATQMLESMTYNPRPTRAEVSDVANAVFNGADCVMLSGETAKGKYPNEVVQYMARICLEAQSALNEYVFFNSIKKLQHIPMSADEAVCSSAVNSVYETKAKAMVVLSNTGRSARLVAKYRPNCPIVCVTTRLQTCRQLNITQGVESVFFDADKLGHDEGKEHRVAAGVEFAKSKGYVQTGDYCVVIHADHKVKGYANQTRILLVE
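Purified LmPK (0.1 nM) converted ADP (0.1 mM) to ATP with PEP (0.5 mM) in imidazole buffer pH 7.2 with KCl and MgCl2, 1 h at room temperature. ATP was read by Kinase-Glo luminescence; data normalized to uninhibited and no-enzyme controls.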
Sm TGR inh – inhibitors of Schistosoma mansoni thioredoxin glutathione reductase; actives 3% (n = 360,000); purified TGR, DTNB reduction, TNB absorbance 405 nm; Potency, µM (top dose mostly 114 µM), for inactives: at the top dose activity change, negative = inhibition, most hits filed as inhibitors; Q962Y6; note: potency is the fitted concentration of half-maximal effect; % is set by controls: 0 for no effect and ±100 for the full control effect; nearly all actives have a fitted effect of over 60% in size
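First, TGR (20 nM dispensed) and NADPH were mixed with compound. Second, a 15 min room-temperature incubation followed. Third, further NADPH and then DTNB were added to start the reaction. Finally, TNB absorbance was monitored kinetically.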
Shiga inhibitor – blocks Shiga toxin action in Vero cells | Vero cells, Shiga toxin protein synthesis inhibition reporter | inhibition, % at 38.7 µM | actives 9.2% (n = 290,000) | AID 2315; in the data active = inhibition mostly above about 28%, no sharp cut-off; inactive = mostly below about 43%; note: 0% is about no effect
Giardia FBPA inh – inhibitors of Giardia lamblia fructose-1,6-bisphosphate aldolase | A8B2U2 | purified Giardia FBPA | Potency, µM (doses to about 59.6 µM), for the others: top-dose activity, negative = inhibition, hits mostly inhibitors | actives 0.71% (n = 290,000); note: potency is the fitted concentration of half-maximal effect; % is set by controls: 0 for no effect and ±100 for the full control effect; nearly all actives have a fitted effect of over 55% in size
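Giardia FBPA (40 nM reagent) was preincubated 10 min at RT with compound (up to 57.5 uM final), then substrate plus GAPDH/TPI/NAD/arsenate coupling system with diaphorase/resazurin was added; resorufin fluorescence (525/598 nm) was read after 20 min.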
* = called active by the depositor; ? = inconclusive; . = no result shown; [ ] = remark or other dose. The sample as a whole holds a higher share of hits than the screen did. Unless noted, calls come from the whole dose curve; as a rule, active = well fitted curve in the direction sought with a large enough effect; inconclusive = small, poorly fitted or top-dose-only effect, or another doubt; inactive = no such curve, though single readings can be large; an effect the other way counts as inactive or inconclusive.

SMILES	TbPYK inhibitor	Cycloheximide cs	LmPK inhibitor	Sm TGR inh	Shiga inhibitor	Giardia FBPA inh
O=[N+]([O-])c1cccc(N=Nc2ccc(O)cc2O)c1	-2%	.	.	.	.	.
COc1ccc(CNc2nc3nc(C)cc(C)n3n2)cc1	15%	10	3%	-8%	34*	2%
O=C(O)C1Nc2c(cccc2C(F)(F)F)C2C=CCC12 (stereo not drawn)	.	-1	2%	1.4µM*	12	-7%
Cn1c(CC(=O)Nc2ccccc2)cc2ccccc21	-1%	40*	0%	-2%	46*	2%
CC(C)CCOc1ccc(C(=O)O)cc1	-2%	12	-8%	-6%	-4	22%
COc1ccc(C(=O)CCNc2ccc3c(c2)OCCO3)cc1	-20%	27	1%	14µM*	59*	3%
O=C(NNc1nc2cc3c(cc2s1)OCCO3)c1ccc(F)cc1	-18%	33*	-2%	-1%	46	16%
O=C(COC(=O)c1ccc([N+](=O)[O-])cc1)NCCC1=CCCCC1	-1%	.	.	.	.	.
COc1ccc(-c2noc(-c3cccnc3)n2)cc1OC	-2%	17*	-21%	-2%	52*	2%
CCCC[C@@H]1C[C@H]1C(NC(=O)c1cccnc1)c1ccc(-c2ccccc2)cc1 (stereo partly drawn)	.	.	.	.	.	1%
COc1ccc2cc3cc(C(=O)N(C)C4CCCCC4)oc3nc2c1	-9%	30*	-11%	-7%	77*	.
COC(=O)Cc1ccc(NC(=S)NC2CC2)cc1	-7%	-2	-2%	45µM*	24	1%
CC(CC(c1ccccc1)c1ccccc1)NC(C)(C)C (stereo not drawn)	0%	.	.	.	.	.
C/C(=N/NC(=O)c1ccoc1C)c1ccc(NC(=O)c2ccncc2)cc1	5%	63*	?	-12%	104*	12%
Cc1cc(C)nc(NNC(=O)c2ccccc2O)n1	-3%	-4	0%	.	-2	?
CCCN(C(=O)c1cc(-c2ccco2)nc2ccccc12)c1c(N)n(Cc2ccccc2)c(=O)[nH]c1=O	0%	.	.	8.9µM*	.	.
Cc1cccc(C(c2sc3nc(-c4ccco4)nn3c2O)N2CCN(c3ccccc3)CC2)c1 (stereo not drawn)	0%	.	.	-1%	.	.
Cc1ccc(N2CC(NC(=O)CCc3ccccc3)CC2=O)cc1C (stereo not drawn)	7%	.	.	0%	.	.
Cc1cccc(-c2nsc(SCC(=O)N3CCCC3)n2)c1	-7%	36*	-20%	-7%	117*	3%
CSc1cccc(NC(=O)CN2CCN(Cc3ccccc3C)S2(=O)=O)c1	2%[15.4 µM]	.	.	3%	.	.
COc1ccc(CCNC(=O)C(=O)NCC(c2cccs2)S(=O)(=O)c2ccc(C)cc2)cc1 (stereo not drawn)	8%	.	.	-20%	.	.
O=C(Oc1nsnc1N1CCOCC1)N(c1ccccc1)c1ccccc1	3%	11	9%	18%	7	5%
O=C(c1ccccc1)c1ccc2ccccc2n1	-4%	39*	-1%	-3%	74	-2%
CC(C)(C)c1ccc(C(=O)N2CCC(C(=O)NCC3CCCO3)CC2)cc1 (stereo not drawn)	7%	20*	-6%	0%	35	-1%
COc1cc(CNc2ccc3c(c2)CCC3)cc(OC)c1O	-4%	30*	-1%	0.32µM*	63*	?
SMILES	TbPYK inhibitor	Cycloheximide cs	LmPK inhibitor	Sm TGR inh	Shiga inhibitor	Giardia FBPA inh
CCOc1cccc2cc(C(=O)N3CCc4ccccc4C3)c(=O)oc12	-11%	1	2%	-7%	-4	-11%
C/C(=N\Nc1ccc2nncn2n1)c1cccs1	-11%	41*	-15%	-10%	21	3%
O=C(CSc1nnc(-c2cccc(F)c2)o1)N1CCOCC1	6%	6	-8%	18%	-7	3%
COC(=O)c1ccc(NC(=O)CN2CCCN(Cc3ccc(Cl)cc3)S2(=O)=O)cc1	3%	.	.	-1%	.	.
COc1ccccc1NC1=Nc2cccc3cccc1c23	0%	14*	2%	10%	20	-3%
Cc1[nH]n(-c2ccccc2)c(=O)c1/C=N/NC(=O)c1cccc(F)c1	-4%	43*	2%	2%	66*	?
NS(=O)(=O)c1ccc(N/N=C/c2ccc(C(=O)O)cc2)c([N+](=O)[O-])c1	-7%	-3	-4%	-1%	9	0%
CCOc1ccccc1NC(=O)CSc1nnc2[nH]c(=O)cc(-c3ccccc3)n12	-3%	.	.	-1%	.	.
O[C@H]1c2ccccc2[C@H](Cc2cncs2)[C@@H]1Br	1%	.	.	-6%	.	.
COc1ccccc1N1CCN(C2CCCN(C(=O)CN3CCCC3=O)C2)CC1 (stereo not drawn)	-2%	1	1%	4%	-4	.
Cc1cccc(-c2nnc(SCC(=O)N3CCOCC3)o2)c1	-6%	21*	-2%	-18%	71*	6%
CC(=O)Nc1nonc1NC(C)=O	2%	-3	2%	-1%	-17	1%
O=C(Cc1ccc(-c2ccccc2)cc1)NCCS(=O)(=O)N1CCN(c2ccccc2F)CC1	-4%	.	.	0%	.	.
C#CCOCCOCCOCCNc1nc(N2CCN(C(=O)[C@H](CCC(=O)O)n3cc(C(N)Cc4ccc(O)cc4)nn3)CC2)nc(N2CCN(C(=O)[C@H](CCCCN)n3cc(C(N)[C@H](C)CC)nn3)CC2)n1 (stereo partly drawn)	.	3	-5%	32µM*	-8	-9%
CC1=CC(C)(C)Nc2ccc(OC(=O)CN3C(=O)c4cccc5cccc(c45)C3=O)cc21	?	10	-1%	?	56	?
